Only a part of the results of these assays is listed, not drawn at random.

The target in this experiment is T1, Protein RecA (Mycobacterium tuberculosis) (UniProt P9WHJ3).
T1 sequence (whole entry): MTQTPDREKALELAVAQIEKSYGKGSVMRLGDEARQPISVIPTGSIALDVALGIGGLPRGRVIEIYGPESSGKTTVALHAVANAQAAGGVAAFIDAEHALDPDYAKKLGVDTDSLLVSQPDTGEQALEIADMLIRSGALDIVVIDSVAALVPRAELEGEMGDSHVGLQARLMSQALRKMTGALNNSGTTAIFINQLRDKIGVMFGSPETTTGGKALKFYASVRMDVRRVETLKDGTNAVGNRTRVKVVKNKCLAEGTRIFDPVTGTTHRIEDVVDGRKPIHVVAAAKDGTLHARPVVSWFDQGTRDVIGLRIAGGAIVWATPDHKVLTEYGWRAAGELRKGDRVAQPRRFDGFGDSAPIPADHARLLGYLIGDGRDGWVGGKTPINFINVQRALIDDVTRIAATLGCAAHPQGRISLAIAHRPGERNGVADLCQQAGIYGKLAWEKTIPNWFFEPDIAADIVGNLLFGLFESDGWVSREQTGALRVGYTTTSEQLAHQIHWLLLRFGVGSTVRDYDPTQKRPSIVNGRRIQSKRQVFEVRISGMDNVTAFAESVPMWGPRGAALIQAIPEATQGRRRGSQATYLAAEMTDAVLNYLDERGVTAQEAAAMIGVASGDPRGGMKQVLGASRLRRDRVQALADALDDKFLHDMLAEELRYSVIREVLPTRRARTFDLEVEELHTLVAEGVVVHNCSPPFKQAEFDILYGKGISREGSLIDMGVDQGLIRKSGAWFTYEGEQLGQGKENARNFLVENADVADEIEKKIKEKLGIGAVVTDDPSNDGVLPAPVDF
Description: M. tuberculosis H37Rv growth inhibition, dose response, strain H37Rv (AID 489010).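 Note: whole Mycobacterium tuberculosis cells grown in culture and not purified RecA protein.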 Type of experiment: functional.
In general, IC90 refers to the concentration needed for an effect of 90%. In the case of `CC(=O)n1cc(N(C(=O)CCl)c2ccc(C)cc2)c2ccccc21`, the IC90 was 5.03 µM (active). Turning to `Cc1nc2c(=O)n(C)c(=O)nc-2n(C)n1`, the IC90 is 4.19 µM (active).

As for `COc1cc2c(cc1OC)-c1c(OC)c(OC)cc3c1C(C2)N(C)CC3` (centres undefined), the IC90 was 40.2 µM (active).

In the case of `CN(C1=C(NC(=O)c2ccc(Cl)cc2)C(=O)c2ccccc2C1=O)c1ccccc1`, the IC90 was 16.7 µM (active).

For the compound `Cc1sc2ncnc(Sc3nnnn3-c3ccccc3)c2c1C`, the IC90 is > 100 µM (active).

On to `Cn1nc(-c2ccccn2)nc2c(=O)n(C)c(=O)nc1-2`, for which the IC90 was 22.3 µM (active). Take `CC(NC(=O)COC(=O)c1cc(NS(=O)(=O)c2ccc(Cl)c([N+](=O)[O-])c2)ccc1O)C1CC2CCC1C2` (centres undefined): the IC90 was > 100 µM (active).

Consider `Clc1ccc(-n2nnnc2Sc2ncnc3sccc23)cc1`, for which the IC90 was 9.74 µM (active). With `CC(C)(C)C1CCc2sc(C(=O)NNC(=O)CCl)cc2C1` (centres undefined), the IC90 is 33.3 µM (active). Turning to `O=C(Cc1ccccc1)c1c[nH]c(C(=O)C(Cl)(Cl)Cl)c1`, the concentration for an effect of 90% (IC90) was > 100 µM (active). Then `COC(=O)c1sc(-c2ccc(Cl)cc2)cc1NC(=O)/C=C/C(=O)O`, with > 100 µM (active). With `Fc1ccc(Oc2nc(-c3ccccc3)nnc2C(F)(F)F)cc1`, the IC90 is > 100 µM (active). Consider `Cc1cc(Br)c2c(c1)/C(=C/C(=O)c1cccs1)C(=O)N2`, for which the IC90 is > 100 µM (active). For the compound `Cc1[nH]n(-c2ccccc2)c(=O)c1C(c1cccc([N+](=O)[O-])c1)c1c(C)[nH]n(-c2ccccc2)c1=O`, the IC90 was > 100 µM (active). Consider `Cc1[nH]n(-c2ccccc2)c(=O)c1C(C[N+](=O)[O-])c1ccc(F)cc1` (centres undefined), for which the 90% effect concentration (IC90) was 32.8 µM (active). On to `Cc1cc(C)c(S(=O)(=O)/N=C2\C=C(Nc3ccc(C(=O)O)cc3)C(=O)c3ccccc32)c(C)c1`, for which the IC90 is > 100 µM (active).

In the case of `O=C(NC(N=C(S)Nc1ccc(Cl)cc1Cl)C(Cl)(Cl)Cl)c1cccc([N+](=O)[O-])c1` (centres undefined), the IC90 is 15.2 µM (active). For `Cc1nn(-c2ccccc2)c(Cl)c1CN(C(=O)CCl)c1ccc(Cl)cc1`, the IC90 was 8.54 µM (active). As for `CCCCCCCCCCn1c2c(c(=N)c3c1CCC3)CCC2`, the figure is 3.39 µM (active).

Source of the values: ChEMBL document CHEMBL1201862, “PubChem BioAssay data set” (2004).
